# Experimental data published in PMC10214531.
# Molecular target: Guanine nucleotide-binding protein G(I)/G(S)/G(T) subunit beta-1 (UniProt P62873)
# Experiment: cross-link between two proteins; cross-linking mass spectrometry
substance,measurement,value
"Guanine nucleotide-binding protein G(I)/G(S)/G(O) subunit gamma-2, P59768",listed as a hit,yes
